This note sets out measurements from PubChem BioAssay (NCI).

Structures are written as SMILES. This is part of a sample that, as a whole, favours compounds with a hit. Of some 83,000 tested, about 20% had one in any assay.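 48-hour exposure, single concentration, 96-well plates; percent growth endpoint where 0 means no net growth. Active: below 10.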 Active and inactive are the calls of the source.

One experiment concerns TK-10 renal. In words: NCI-60 one-dose screen, 48 h (100 = growth as untreated, 0 = no growth, -100 = all killed). To be noted: 10 µM unless noted.
For the compound `CCOC(=O)c1c(C)[nH]c2ccc(O)cc12`, the growth was 128% (inactive).

In the case of `CCC1CCCCN1C(=S)N/N=C(\C)c1ccccn1` (centres undefined), the growth is 19.7% (inactive).

`CC(/C=N/NC(N)=S)Cc1ccc(C(C)C)cc1` (centres undefined): the growth is 99.6% (inactive).

In the case of `Nc1ccc(C(=O)/C=C/c2ccccc2)cc1`, the growth is 85.2% (inactive).

Consider `Cc1oc2c(C)c3oc(=O)cc(C)c3cc2c1CCl`, for which the growth was 86.1% (inactive).

Take `O=C(/C(Cl)=N/O)c1ccc(-c2ccccc2)cc1`: the growth was 106% (inactive).

Consider `CC(C)c1ccc(Nc2n[nH]c(=S)s2)cc1`, for which the growth was 93.1% (inactive).

Take `NC(=S)N/N=C\c1nccc2c(N)cccc12`: the growth was 48% (inactive).

For the compound `COc1cc2c(c(OC)c1OC)-c1ccc(NCc3ccccc3)c(=O)cc1[C@@H](NC(C)=O)CC2`, the growth is 26% (inactive).

As to `CCCCCCCCCCCCCCCCSC(=NCC)NCC`, the growth is 50.7% (inactive).

Regarding `CN(Cc1ccccc1)c1ccc(SC#N)cc1`, the growth was 95.8% (inactive).

Regarding `CC(=O)Nc1ccc(C(=O)CCl)cc1`, the growth was 43.8% (inactive).

For `O=[N+]([O-])c1ccc(N2CCN(Cc3ccccc3)CC2)c2c1no[n+]2[O-]`, the growth is -15.7% (active).

`CCOC(=O)NC(/C=C/c1ccccc1)NC(=O)OCC`: the growth is 100% (inactive).

`CCCCN(CCCC)CCCCCCCCCCO`: the growth was 93.6% (inactive).

As to `S=C1SCN(Cc2cccs2)CN1Cc1cccs1`, the growth is 90.7% (inactive).

On to `CCOC(=O)/C(=C\c1ccc2ccccc2c1)P(=O)(OCC)OCC`, for which the growth was 61.4% (inactive).

Regarding `Nc1ccc(Oc2ccccc2)c(Cl)c1`, the growth is 96.1% (inactive).

Take `COc1ccc(C(Cn2ccnc2)Sc2ccc(Cl)c(Cl)c2)cc1` (centres undefined): the growth was 96.7% (inactive).

In the case of `O=[N+]([O-])/C(=C/c1ccccc1)c1ccccc1`, the growth was 89.5% (inactive).

As for `CCCCCCC1N=C(N)N=C(N)N1c1cccc(Cl)c1` (centres undefined), the growth is 67.6% (inactive).

As for `O=C1C=CC(=O)N1C1CCCCCCCCCCC1`, the growth is 71.5% (inactive).

`Cc1nc(Sc2nc3ccc([N+](=O)[O-])cc3s2)sc1C`: the growth was 19.3% (inactive).

Consider `Fc1ccc(NCCS)cc1`, for which the growth was 106% (inactive).

`OCCOSCCO`: the growth is 100% (inactive).

Consider `COc1cc(OC)c(/C=C/c2c3ccccc3cc[n+]2C)c(OC)c1`, for which the growth was 42.1% (inactive).

For the compound `CC(C)(C)c1ccc(O)c(Br)c1`, the growth was 111% (inactive).

Regarding `O=C/C=C/c1ccc([N+](=O)[O-])cc1`, the growth is 99.9% (inactive).

Turning to `COc1ccc2nc3cc(Cl)ccc3c(NCCCCCN3CCCCC3)c2c1`, the growth is -9.41% (active).

As to `COc1cc(-c2ccc(-[n+]3nc(-c4ccc([N+](=O)[O-])cc4)nn3-c3ccc([N+](=O)[O-])cc3)c(OC)c2)ccc1-[n+]1nc(-c2ccc([N+](=O)[O-])cc2)nn1-c1ccc([N+](=O)[O-])cc1`, the growth is -9.35% (active).

For the compound `O=C1C=CC(=O)N1c1cc(Cl)c(Cl)cc1Cl`, the growth is 106% (inactive).

Turning to `Nc1cccc2cccc([N+](=O)[O-])c12`, the growth is 109% (inactive).

Regarding `CCc1cnc2ccccc2c1/C=C/c1ccc(N(C)C)cc1`, the growth is 57.1% (inactive).

As for `O=[N+]([O-])c1ccc(C2N(Cc3ccc(Cl)cc3)CCN2Cc2ccc(Cl)cc2)cc1`, the growth was 80.5% (inactive).

For the compound `Oc1ccc2c(c1)CCc1ccccc1-2`, the growth was 100% (inactive).

Consider `COc1cc(/C=C2\SC(=S)N(/C=C/c3nc4ccccc4[nH]c3=O)C2=O)cc(OC)c1OC`, for which the growth was 70.1% (inactive).

With `CC(C)(C)CC(C)(C)c1ccc(OCCOCCSC(=N)N)cc1`, the growth was 78% (inactive).

Another experiment relates to ACHN renal. The experiment is described as above. To be noted: 10 µM unless noted.
Take `CCOC(=O)c1c(C)[nH]c2ccc(O)cc12`: the growth is 110% (inactive).

Regarding `CCC1CCCCN1C(=S)N/N=C(\C)c1ccccn1` (centres undefined), the growth is 7% (active).

For the compound `CC(/C=N/NC(N)=S)Cc1ccc(C(C)C)cc1` (centres undefined), the growth was 103% (inactive).

Turning to `Nc1ccc(C(=O)/C=C/c2ccccc2)cc1`, the growth was 105% (inactive).

In the case of `Cc1oc2c(C)c3oc(=O)cc(C)c3cc2c1CCl`, the growth was 78.3% (inactive).

Regarding `O=C(/C(Cl)=N/O)c1ccc(-c2ccccc2)cc1`, the growth is 86.8% (inactive).

As for `CC(C)c1ccc(Nc2n[nH]c(=S)s2)cc1`, the growth was 106% (inactive).

On to `NC(=S)N/N=C\c1nccc2c(N)cccc12`, for which the growth was -7.84% (active).

In the case of `COc1cc2c(c(OC)c1OC)-c1ccc(NCc3ccccc3)c(=O)cc1[C@@H](NC(C)=O)CC2`, the growth is 28.8% (inactive).

In the case of `CCCCCCCCCCCCCCCCSC(=NCC)NCC`, the growth was -21.6% (active).

Consider `CN(Cc1ccccc1)c1ccc(SC#N)cc1`, for which the growth is 78.8% (inactive).

With `CC(=O)Nc1ccc(C(=O)CCl)cc1`, the growth is -58% (active).

`O=[N+]([O-])c1ccc(N2CCN(Cc3ccccc3)CC2)c2c1no[n+]2[O-]`: the growth was -91.6% (active).

On to `CCOC(=O)NC(/C=C/c1ccccc1)NC(=O)OCC`, for which the growth was 109% (inactive).

As to `CCCCN(CCCC)CCCCCCCCCCO`, the growth is 97.1% (inactive).

In the case of `S=C1SCN(Cc2cccs2)CN1Cc1cccs1`, the growth was 105% (inactive).

In the case of `CCOC(=O)/C(=C\c1ccc2ccccc2c1)P(=O)(OCC)OCC`, the growth was 14% (inactive).

For `Nc1ccc(Oc2ccccc2)c(Cl)c1`, the growth is 101% (inactive).

Regarding `COc1ccc(C(Cn2ccnc2)Sc2ccc(Cl)c(Cl)c2)cc1` (centres undefined), the growth was 83.4% (inactive).

With `O=[N+]([O-])/C(=C/c1ccccc1)c1ccccc1`, the growth was 101% (inactive).

Regarding `CCCCCCC1N=C(N)N=C(N)N1c1cccc(Cl)c1` (centres undefined), the growth is 53.9% (inactive).

For the compound `O=C1C=CC(=O)N1C1CCCCCCCCCCC1`, the growth is 50.1% (inactive).

Take `Cc1nc(Sc2nc3ccc([N+](=O)[O-])cc3s2)sc1C`: the growth was 11.4% (inactive).

As to `Fc1ccc(NCCS)cc1`, the growth is 105% (inactive).

Turning to `OCCOSCCO`, the growth is 91.2% (inactive).

On to `COc1cc(OC)c(/C=C/c2c3ccccc3cc[n+]2C)c(OC)c1`, for which the growth is 71.5% (inactive).

Consider `CC(C)(C)c1ccc(O)c(Br)c1`, for which the growth was 104% (inactive).

For `O=C/C=C/c1ccc([N+](=O)[O-])cc1`, the growth was 112% (inactive).

Turning to `COc1ccc2nc3cc(Cl)ccc3c(NCCCCCN3CCCCC3)c2c1`, the growth is -67.7% (active).

As for `COc1cc(-c2ccc(-[n+]3nc(-c4ccc([N+](=O)[O-])cc4)nn3-c3ccc([N+](=O)[O-])cc3)c(OC)c2)ccc1-[n+]1nc(-c2ccc([N+](=O)[O-])cc2)nn1-c1ccc([N+](=O)[O-])cc1`, the growth is 9.61% (active).

Regarding `O=C1C=CC(=O)N1c1cc(Cl)c(Cl)cc1Cl`, the growth is 96% (inactive).

On to `Nc1cccc2cccc([N+](=O)[O-])c12`, for which the growth was 116% (inactive).

Consider `CCc1cnc2ccccc2c1/C=C/c1ccc(N(C)C)cc1`, for which the growth was 60.3% (inactive).

In the case of `O=[N+]([O-])c1ccc(C2N(Cc3ccc(Cl)cc3)CCN2Cc2ccc(Cl)cc2)cc1`, the growth is 81.6% (inactive).

As for `Oc1ccc2c(c1)CCc1ccccc1-2`, the growth was 109% (inactive).

Regarding `COc1cc(/C=C2\SC(=S)N(/C=C/c3nc4ccccc4[nH]c3=O)C2=O)cc(OC)c1OC`, the growth was 82.4% (inactive).

As for `CC(C)(C)CC(C)(C)c1ccc(OCCOCCSC(=N)N)cc1`, the growth was 33.5% (inactive).
